High-throughput results from PubChem BioAssay.
T cruzi growth-1 – T. cruzi intracellular proliferation inhibitors, primary screen, cell-based, beta-gal Tulahuen parasites, NIH3T3 host, luminescence. T. cruzi beta-gal in NIH3T3, GalScreen luminescence, 90 h. inhibition, % at 8.34 µM. 77,000 compounds, 5.9% hits. AID 624255, 2012;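 active means mean inhibition above about 93%, with at least 55% of replicates each passing it, limit read from the data, passing the limit was not always enough; inconclusive means only one of those two conditions holds; inactive means neither condition holds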
Pf Dd2 inh – P. falciparum Dd2 growth inhibitors, primary screen, SYBR Green fluorescence, single dose replicates; 94,000 compounds, 2.3% hits; activity change, % at 10 µM; 72 h; hits give low values; AID 1159554, 2015; in the data active means activity change below about -80%; inconclusive means no clear call, values can overlap the other calls
C diff HTS – C. difficile growth inhibitors, primary screen, HTS | Clostridium difficile clinical isolate growth, OD600, 24 h; hits give low values | growth activity, negative = inhibition, % at 16 µg/mL (by protocol) | 86,000 compounds, 0.25% hits;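 active means mean growth activity at or below -80% and every replicate also at or below -80%; inconclusive means mean at or below -80% but some replicate above -80%; inactive means mean growth activity above -80%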;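 further: 0% = DMSO wells and -100% = levofloxacin 16 µg/mL wells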
T cruzi growth-2 – T. cruzi intracellular proliferation inhibitors, confirmation, cell-based, NIH3T3 host, beta-gal parasite, luminescence, cherry-pick | shares compounds with T cruzi growth-1 | T. cruzi beta-gal in NIH3T3, GalScreen luminescence, 90 h | inhibition, % at 8.35 µM | 5,600 compounds, 72% hits | AID 651739, 2012;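 active means mean replicate inhibition above about 95% and at least 55% of replicates individually reaching it, limit read from the data; inconclusive means only one of the two criteria is met; inactive means neither criterion is met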
T cruzi growth-3 – inhibitors of intracellular T. cruzi replication, confirmation, NIH3T3 host cells, beta-gal parasites, cherry-pick, set 2 | shares compounds with T cruzi growth-1 | T. cruzi beta-gal in NIH3T3, GalScreen luminescence, 90 h | inhibition, % at 2.09 µM | 5,600 compounds, 21% hits | AID 651740, 2012;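 active means mean inhibition above about 95%, with at least 55% of replicates also reaching it, limit read from the data; inconclusive means meets just one of the two conditions; inactive means meets neither condition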;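 further: plate controls were neutral control median for no effect and positive control median for full effect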
3T3 cytotox – cytotoxicity in mouse NIH/3T3 fibroblasts, confirmation, cytotoxicity control for T. cruzi proliferation inhibitor project, cell-based, cherry-pick, single point | 5,600 compounds, 14% hits | NIH/3T3 viability, CellTiter-Glo ATP luminescence, 90 h | cytotoxicity (signal decrease), % at 8.35 µM | shares compounds with T cruzi growth-1;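 active means mean signal decrease across replicates above about 35% based on untreated-well scatter, with enough replicates individually passing, limit read from the data; inconclusive means no rule stated though some were filed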;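 further: 0% = median of neutral control wells and 100% = median of positive control wells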
3T3 cytotox 2 – NIH/3T3 fibroblast cytotoxicity, confirmation, cytotoxicity control, cell-based, cherry-pick, single point, set 2; shares compounds with T cruzi growth-1; NIH/3T3 viability, CellTiter-Glo ATP luminescence, 90 h; inhibition, % at 24.9 µM; 5,600 compounds, 56% hits; AID 651744, 2012;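 active means mean loss of cell viability signal at or above a set limit, and enough replicates individually reaching it; inconclusive means meets only the mean limit or only the replicate share; inactive means meets neither condition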;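 further: 0% = median of neutral control wells and 100% = median of positive control wells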
* marks the source's active call; other numbers are inactive results. An excerpt weighted towards active compounds, which were near 6.7% of everything screened.

What do the screens show for `CN1C(=O)c2cc(NC(=O)c3ccc(C(F)(F)F)cc3)ccc2OC[C@@H]2O[C@@H](CC(=O)NC3Cc4ccccc4C3)CC[C@@H]21`?
T cruzi growth-1: 79; Pf Dd2 inh: -13

Results for O=C(Nc1ccc(F)cc1)N[C@H]1C=C[C@H](CC(=O)N2CCOCC2)O[C@@H]1CO ?
T cruzi growth-1: 25; Pf Dd2 inh: -2

Results for COc1ccc(S(=O)(=O)Nc2ccc3c(c2)CC(=O)N([C@@H](C)CO)C[C@H](C)[C@H](CN(C)Cc2ccccc2)O3)cc1 ?
T cruzi growth-1: 99*; Pf Dd2 inh: -28; C diff HTS: -1; T cruzi growth-2: 99*; T cruzi growth-3: 27; 3T3 cytotox: 15; 3T3 cytotox 2: 19

What do the screens show for `C[C@@H]1CN([C@H](C)CO)C(=O)c2cc(NC(=O)Nc3ccc(C(F)(F)F)cc3)ccc2O[C@@H](C)CCCCO[C@H]1CN(C)C(=O)Nc1ccc(C(F)(F)F)cc1`?
T cruzi growth-1: 90; Pf Dd2 inh: -67; C diff HTS: 7

How did C[C@H]1CN([C@@H](C)CO)C(=O)Cc2cc(NC(=O)C3CCCCC3)ccc2O[C@@H]1CN(C)Cc1ccc(-c2ccccc2)cc1 do in these assays?
T cruzi growth-1: 99*; Pf Dd2 inh: -25; C diff HTS: 35; T cruzi growth-2: 104*; T cruzi growth-3: 71; 3T3 cytotox: -6; 3T3 cytotox 2: 14

How did CCCC#Cc1ccc2c(c1)O[C@@H](CN(C)C(=O)CC1CC1)[C@@H](C)CN([C@H](C)CO)S2(=O)=O do in these assays?
T cruzi growth-1: 73; Pf Dd2 inh: -49; C diff HTS: -4

Results for CO[C@H]1CN(C)C(=O)c2ccc(NC(=O)C3CC3)cc2OC[C@H](C)N(Cc2nccs2)C[C@@H]1C ?
T cruzi growth-1: -11

Results for CCCC#Cc1ccc2c(c1)O[C@H](CN(C)Cc1cncnc1)[C@H](C)CN([C@H](C)CO)S2(=O)=O ?
T cruzi growth-1: 38; Pf Dd2 inh: -12; C diff HTS: 4

How did N#Cc1ccc(-c2ccc3c(c2)[C@@H]2[C@@H](CCN2C(=O)c2ccccc2F)[C@@H](CO)N3)cc1 do in these assays?
T cruzi growth-1: 102*; Pf Dd2 inh: 8; C diff HTS: -2; T cruzi growth-2: 103*; T cruzi growth-3: 82; 3T3 cytotox: 21; 3T3 cytotox 2: 50*

What do the screens show for `C[C@@H]1CCCCO[C@H](CN(C)C(=O)Nc2ccc(C(F)(F)F)cc2)[C@H](C)CN([C@H](C)CO)C(=O)c2cc(NS(=O)(=O)c3ccc(F)cc3)ccc2O1`?
T cruzi growth-1: 84; Pf Dd2 inh: -41; C diff HTS: 7

How did CCCNC(=O)N1CC2(C1)[C@H](c1ccccc1)[C@H](CO)N2CC1CCCC1 do in these assays?
Pf Dd2 inh: 12; C diff HTS: 6

What do the screens show for `COc1ccc(NC(=O)N2CCCCN3[C@@H](CO)[C@H](c4ccc(C#CCC(C)C)cc4)[C@@H]3C2)cc1`?
T cruzi growth-1: 114*; Pf Dd2 inh: -78; C diff HTS: -5; T cruzi growth-2: 98*; T cruzi growth-3: 106*; 3T3 cytotox: 118*; 3T3 cytotox 2: 103*

What do the screens show for `CN1c2ccc(-c3ccc(F)cc3)cc2[C@H]2[C@H](CCN2C(=O)Cc2ccccn2)[C@H]1CO`?
T cruzi growth-1: 5; Pf Dd2 inh: -29; C diff HTS: -13

How did COc1ccc(-c2ccc3c(c2)O[C@@H](CN(C)Cc2cccnc2)[C@@H](C)CN([C@@H](C)CO)S3(=O)=O)cc1 do in these assays?
Pf Dd2 inh: -60; C diff HTS: -2

Results for Cc1noc(C)c1S(=O)(=O)Nc1ccc2c(c1)C(=O)N([C@H](C)CO)C[C@@H](C)[C@@H](CN(C)C(=O)CCCN(C)C)OCCCC[C@H](C)O2 ?
T cruzi growth-1: 6; Pf Dd2 inh: 57; C diff HTS: -2

What do the screens show for `Cc1noc(C)c1S(=O)(=O)Nc1cccc2c1O[C@H](CN(C)Cc1ccc(Oc3ccccc3)cc1)[C@H](C)CN([C@H](C)CO)C2=O`?
T cruzi growth-1: 25; Pf Dd2 inh: -28; C diff HTS: -5

Results for COc1ccc(C#Cc2cnc3c(c2)C(=O)N([C@H](C)CO)C[C@@H](C)[C@H](CN(C)C(=O)c2ccccc2F)O3)cc1 ?
T cruzi growth-1: 21; Pf Dd2 inh: -77; C diff HTS: -3

How did C[C@H](CO)N1C[C@H](C)[C@H](CN(C)S(=O)(=O)c2ccc(F)cc2)Oc2cc(C3=CCCC3)ccc2S1(=O)=O do in these assays?
T cruzi growth-1: 118*; Pf Dd2 inh: -30; C diff HTS: 14; T cruzi growth-2: 108*; T cruzi growth-3: 78; 3T3 cytotox: 37*; 3T3 cytotox 2: 24*

Results for C[C@H](CO)N1C[C@H](C)[C@@H](CN(C)Cc2ccc(C(F)(F)F)cc2)OCCCC[C@H](C)Oc2ccc(N(C)C)cc2C1=O ?
T cruzi growth-1: 108*; Pf Dd2 inh: -20; C diff HTS: 19; T cruzi growth-2: 111*; T cruzi growth-3: 95; 3T3 cytotox: -8; 3T3 cytotox 2: 97*

What do the screens show for `COc1cccc(C(=O)N2C[C@@H]3[C@H](c4ccccc42)[C@H](CO)N3C(=O)c2cccc(F)c2)c1`?
T cruzi growth-1: 42; Pf Dd2 inh: 3; C diff HTS: 0

What do the screens show for `COc1ccc2c3c([nH]c2c1)[C@H](CO)N(C(=O)C1CCC1)CC31CCN(C(=O)c2ccccn2)CC1`?
Pf Dd2 inh: 6; C diff HTS: 0

Results for C[C@@H]1CN([C@@H](C)CO)S(=O)(=O)c2ccc(/C=C/c3ccccc3)cc2O[C@H]1CN(C)Cc1cncnc1 ?
T cruzi growth-1: 121*; Pf Dd2 inh: -89*; C diff HTS: -7; T cruzi growth-2: 112*; T cruzi growth-3: 97*; 3T3 cytotox: 54*; 3T3 cytotox 2: 61*

Results for C[C@@H]1CN([C@@H](C)CO)S(=O)(=O)c2ccc(C#CCN(C)C)cc2O[C@@H]1CN(C)Cc1ccccc1F ?
T cruzi growth-1: 84; Pf Dd2 inh: -47; C diff HTS: -1

What do the screens show for `CCCNC(=O)C[C@@H]1C[C@H]2c3cc(NC(=O)COC)ccc3O[C@H]2[C@@H](CO)O1`?
T cruzi growth-1: 8; Pf Dd2 inh: 17; C diff HTS: 1

How did C[C@H](CO)N1C[C@H](C)[C@@H](CN(C)C)Oc2ccc(NC(=O)CCC(F)(F)F)cc2CC1=O do in these assays?
Pf Dd2 inh: 13; C diff HTS: 0

How did O=C(Nc1cccc(F)c1)N1CCCCN2[C@H](CO)[C@@H](c3ccc(C#CC4CC4)cc3)[C@H]2C1 do in these assays?
T cruzi growth-1: 112*; Pf Dd2 inh: -36; C diff HTS: 43; T cruzi growth-2: 107*; T cruzi growth-3: 80; 3T3 cytotox: 26; 3T3 cytotox 2: 104*
